# Source: the supplement of paper PMC10849652
# About 8,800 targets were measured; listed, in parts, are those with a hit and a random draw of the rest. About 0.5% of all pairs of compound and target were hits. Unmarked numbers belong to inactive results.
# Assays:
# Assay in all cases: log2 fold change, soluble protein after heating vs DMSO (PISA); higher = thermal stabilisation; K562 lysate, 10 uM; active = over 0.2 and 3.5 SD of the protein, either way, in both replicates (recomputed)
# [1] = compound: C1=CC=C(C=C1)[C@H](COC2=CC3=C(C=C2)NC(=O)N3)NC(=O)C4=CC=CN(C4=O)CC5=CC(=C(C=C5)F)F
# Outline: (§1)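 Following dounce homogenisation of K562 pellets in PBS pH 7.4 with 1 mM MgCl2, crude extract at 1 mg/mL protein was incubated for 30 min with 10 μM compound. Aliquots were then heated for 3 min over 48°C-58°C and pooled, NP-40 was added to 0.5% at 4°C, and soluble protein was recovered as the supernatant at 21,000xg for 90 min. Channel-sum-equalised TMTpro 16plex LC-MS/MS quantified this protein. Each value, from duplicates, is a log-two fold change in thermal stability relative to solvent controls.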
# [2] = compound: CC1=C(SC2=C1C(=N[C@H](C3=NN=C(N32)C)CC(=O)N)C4=CC=C(C=C4)Cl)C
# Outline: as §1
# [3] = compound: CC1=C2C(=CC=C1)N=C(N(C2=O)C3=CC=CC=C3C)CN4C=NC5=C(N=CN=C54)N
# Outline: as §1
# [4] = compound: Cc1sc2c(c1C)C(c1ccc(Cl)cc1)=N[C@@H](CC(=O)OC(C)(C)C)c1nnc(C)n1-2
# Outline: as §1
# [5] = compound: c1ccc([C@@H]2C[C@H]2NC2CCNCC2)cc1
# Outline: as §1
# Sequence of UniProt P53805 (P53805 whole entry, looked up): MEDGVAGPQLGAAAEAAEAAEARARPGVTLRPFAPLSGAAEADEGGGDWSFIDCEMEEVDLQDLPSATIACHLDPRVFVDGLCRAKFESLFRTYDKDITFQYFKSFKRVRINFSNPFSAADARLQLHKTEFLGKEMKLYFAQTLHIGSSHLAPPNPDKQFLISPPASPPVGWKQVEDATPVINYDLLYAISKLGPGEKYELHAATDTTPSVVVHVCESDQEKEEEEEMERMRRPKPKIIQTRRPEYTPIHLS
# Sequence of UniProt Q92930 (Q92930 whole entry, looked up): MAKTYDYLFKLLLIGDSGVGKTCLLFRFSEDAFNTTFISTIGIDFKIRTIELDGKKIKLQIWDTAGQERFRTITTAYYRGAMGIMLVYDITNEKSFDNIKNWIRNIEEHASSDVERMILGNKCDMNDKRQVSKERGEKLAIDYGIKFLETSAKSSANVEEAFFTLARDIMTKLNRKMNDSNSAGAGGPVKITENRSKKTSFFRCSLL
# Sequence of UniProt O43502 (O43502 whole entry, looked up): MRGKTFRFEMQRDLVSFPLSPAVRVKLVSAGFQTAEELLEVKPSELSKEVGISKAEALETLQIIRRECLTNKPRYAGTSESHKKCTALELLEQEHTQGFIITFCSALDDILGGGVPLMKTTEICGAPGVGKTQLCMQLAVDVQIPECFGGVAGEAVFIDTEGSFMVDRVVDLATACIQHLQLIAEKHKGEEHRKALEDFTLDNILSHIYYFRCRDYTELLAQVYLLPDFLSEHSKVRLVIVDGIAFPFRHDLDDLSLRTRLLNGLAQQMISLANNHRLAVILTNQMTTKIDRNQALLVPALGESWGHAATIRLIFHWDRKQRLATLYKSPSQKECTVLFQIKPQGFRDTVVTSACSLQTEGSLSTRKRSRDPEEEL
# Sequence of UniProt O43819 (O43819 whole entry, looked up): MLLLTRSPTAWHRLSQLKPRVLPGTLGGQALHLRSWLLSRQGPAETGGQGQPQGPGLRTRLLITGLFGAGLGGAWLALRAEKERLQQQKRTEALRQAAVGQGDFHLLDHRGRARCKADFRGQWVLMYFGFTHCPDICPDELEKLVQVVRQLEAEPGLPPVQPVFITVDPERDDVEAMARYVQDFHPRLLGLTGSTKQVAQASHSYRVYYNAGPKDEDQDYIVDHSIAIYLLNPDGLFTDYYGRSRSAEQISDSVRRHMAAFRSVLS
# Sequence of UniProt Q9NR31 (Q9NR31 whole entry, looked up): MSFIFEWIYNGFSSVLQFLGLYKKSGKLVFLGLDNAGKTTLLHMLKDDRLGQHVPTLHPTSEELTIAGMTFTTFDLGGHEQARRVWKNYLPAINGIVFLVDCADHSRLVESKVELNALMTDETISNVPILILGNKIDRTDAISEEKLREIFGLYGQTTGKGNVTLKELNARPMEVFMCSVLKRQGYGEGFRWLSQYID
# Sequence of UniProt Q9HBH5 (Q9HBH5 whole entry, looked up): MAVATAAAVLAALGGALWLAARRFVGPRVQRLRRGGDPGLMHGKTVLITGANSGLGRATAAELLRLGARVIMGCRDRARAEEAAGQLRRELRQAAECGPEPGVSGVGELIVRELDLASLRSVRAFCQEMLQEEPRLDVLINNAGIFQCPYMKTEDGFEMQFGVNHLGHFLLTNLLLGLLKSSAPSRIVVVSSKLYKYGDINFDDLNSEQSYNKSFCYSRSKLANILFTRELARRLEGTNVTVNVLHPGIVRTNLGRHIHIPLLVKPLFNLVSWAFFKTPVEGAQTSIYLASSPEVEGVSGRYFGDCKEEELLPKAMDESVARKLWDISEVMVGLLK
# Sequence of UniProt Q9BUV8 (Q9BUV8 whole entry, looked up): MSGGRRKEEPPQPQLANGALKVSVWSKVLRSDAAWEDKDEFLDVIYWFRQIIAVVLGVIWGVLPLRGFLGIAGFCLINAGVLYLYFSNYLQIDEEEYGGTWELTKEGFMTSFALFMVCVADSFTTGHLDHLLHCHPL
# Sequence of UniProt Q8TBN0 (Q8TBN0 whole entry, looked up): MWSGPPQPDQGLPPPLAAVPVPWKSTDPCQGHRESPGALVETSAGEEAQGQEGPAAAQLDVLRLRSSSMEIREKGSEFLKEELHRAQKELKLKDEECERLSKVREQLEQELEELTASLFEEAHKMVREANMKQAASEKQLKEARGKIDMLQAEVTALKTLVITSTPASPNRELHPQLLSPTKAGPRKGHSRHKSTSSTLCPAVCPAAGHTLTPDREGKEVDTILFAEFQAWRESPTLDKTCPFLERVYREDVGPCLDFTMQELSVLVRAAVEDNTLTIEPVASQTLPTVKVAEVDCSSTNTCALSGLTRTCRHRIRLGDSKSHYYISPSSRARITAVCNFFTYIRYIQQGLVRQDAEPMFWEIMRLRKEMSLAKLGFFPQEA
# Sequence of UniProt Q96EE3 (Q96EE3 whole entry, looked up): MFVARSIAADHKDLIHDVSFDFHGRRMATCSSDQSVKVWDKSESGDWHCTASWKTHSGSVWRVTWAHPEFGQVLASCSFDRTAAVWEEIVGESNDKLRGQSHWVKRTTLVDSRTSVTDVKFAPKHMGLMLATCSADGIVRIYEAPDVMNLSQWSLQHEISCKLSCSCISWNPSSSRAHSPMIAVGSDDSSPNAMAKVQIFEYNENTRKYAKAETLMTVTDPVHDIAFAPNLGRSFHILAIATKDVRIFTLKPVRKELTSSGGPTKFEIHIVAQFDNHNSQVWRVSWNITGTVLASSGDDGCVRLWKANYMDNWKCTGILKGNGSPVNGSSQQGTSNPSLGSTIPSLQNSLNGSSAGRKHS
# Sequence of UniProt O94855 (O94855 whole entry, looked up): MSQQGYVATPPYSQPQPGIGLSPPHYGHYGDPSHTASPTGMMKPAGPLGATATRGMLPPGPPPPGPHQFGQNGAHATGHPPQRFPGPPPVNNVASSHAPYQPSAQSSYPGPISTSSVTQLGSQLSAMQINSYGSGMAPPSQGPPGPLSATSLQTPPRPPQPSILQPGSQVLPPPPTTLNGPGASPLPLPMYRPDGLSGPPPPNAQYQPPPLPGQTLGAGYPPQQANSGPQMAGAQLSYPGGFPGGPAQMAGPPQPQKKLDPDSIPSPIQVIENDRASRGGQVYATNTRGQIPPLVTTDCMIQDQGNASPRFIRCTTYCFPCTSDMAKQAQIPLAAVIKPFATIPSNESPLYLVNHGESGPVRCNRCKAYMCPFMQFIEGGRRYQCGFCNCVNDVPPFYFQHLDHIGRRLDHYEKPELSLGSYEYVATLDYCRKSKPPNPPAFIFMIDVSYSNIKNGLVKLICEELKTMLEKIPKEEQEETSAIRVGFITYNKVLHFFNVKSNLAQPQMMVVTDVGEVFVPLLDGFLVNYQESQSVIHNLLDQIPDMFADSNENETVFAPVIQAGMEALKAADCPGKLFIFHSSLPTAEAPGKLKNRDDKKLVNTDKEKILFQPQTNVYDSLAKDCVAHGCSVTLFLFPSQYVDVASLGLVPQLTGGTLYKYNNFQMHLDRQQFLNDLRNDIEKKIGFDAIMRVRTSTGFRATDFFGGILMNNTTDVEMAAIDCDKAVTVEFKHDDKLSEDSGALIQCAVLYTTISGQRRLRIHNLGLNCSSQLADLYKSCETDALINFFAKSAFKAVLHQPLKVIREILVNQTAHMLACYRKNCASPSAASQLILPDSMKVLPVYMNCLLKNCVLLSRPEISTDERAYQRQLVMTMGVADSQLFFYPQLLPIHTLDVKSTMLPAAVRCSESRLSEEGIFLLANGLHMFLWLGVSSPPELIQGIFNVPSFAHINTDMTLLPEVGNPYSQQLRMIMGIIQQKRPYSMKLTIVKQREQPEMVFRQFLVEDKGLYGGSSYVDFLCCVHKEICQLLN
# Sequence of UniProt P78406 (P78406 whole entry, looked up): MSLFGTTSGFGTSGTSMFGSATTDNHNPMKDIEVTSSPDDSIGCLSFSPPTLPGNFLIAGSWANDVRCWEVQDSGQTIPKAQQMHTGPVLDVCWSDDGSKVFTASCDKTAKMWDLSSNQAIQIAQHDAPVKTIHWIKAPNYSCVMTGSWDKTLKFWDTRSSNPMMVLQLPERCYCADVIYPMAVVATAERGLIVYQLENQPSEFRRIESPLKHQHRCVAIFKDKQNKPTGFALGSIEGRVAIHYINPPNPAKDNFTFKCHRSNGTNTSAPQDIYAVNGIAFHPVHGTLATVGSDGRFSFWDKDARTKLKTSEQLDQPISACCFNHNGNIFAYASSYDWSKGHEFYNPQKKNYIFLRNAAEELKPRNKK
# Sequence of UniProt O00767 (O00767 whole entry, looked up): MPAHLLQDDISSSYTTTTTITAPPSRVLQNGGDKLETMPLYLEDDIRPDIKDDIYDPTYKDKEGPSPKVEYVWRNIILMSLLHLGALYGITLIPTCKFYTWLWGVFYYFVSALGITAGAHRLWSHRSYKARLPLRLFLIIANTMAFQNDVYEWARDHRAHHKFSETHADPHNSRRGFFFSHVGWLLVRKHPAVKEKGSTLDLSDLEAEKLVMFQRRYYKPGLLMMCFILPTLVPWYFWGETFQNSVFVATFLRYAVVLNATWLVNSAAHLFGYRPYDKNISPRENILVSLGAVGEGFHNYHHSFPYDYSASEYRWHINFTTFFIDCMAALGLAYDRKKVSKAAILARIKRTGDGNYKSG
# Sequence of UniProt Q9P0P0 (Q9P0P0 whole entry, looked up): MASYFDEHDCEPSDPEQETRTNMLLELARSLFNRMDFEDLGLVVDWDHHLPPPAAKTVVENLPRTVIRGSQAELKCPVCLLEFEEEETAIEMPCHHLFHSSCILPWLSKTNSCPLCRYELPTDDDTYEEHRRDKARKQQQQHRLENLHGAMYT
# Sequence of UniProt Q16576 (Q16576 whole entry, looked up): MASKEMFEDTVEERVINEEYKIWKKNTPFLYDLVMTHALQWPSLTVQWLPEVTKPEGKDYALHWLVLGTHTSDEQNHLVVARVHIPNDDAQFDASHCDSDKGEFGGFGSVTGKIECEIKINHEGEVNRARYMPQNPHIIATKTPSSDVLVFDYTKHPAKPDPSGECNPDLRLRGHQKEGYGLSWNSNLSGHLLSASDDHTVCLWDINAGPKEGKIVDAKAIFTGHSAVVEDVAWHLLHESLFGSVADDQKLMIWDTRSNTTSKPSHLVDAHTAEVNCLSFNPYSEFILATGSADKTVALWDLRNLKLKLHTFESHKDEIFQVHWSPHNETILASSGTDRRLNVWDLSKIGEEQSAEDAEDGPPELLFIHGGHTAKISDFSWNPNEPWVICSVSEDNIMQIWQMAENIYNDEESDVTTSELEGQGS
Target,log2 fold change [1],log2 fold change [2],log2 fold change [3],log2 fold change [4],log2 fold change [5]
SCD (UniProt O00767),-0.016,-0.007,0.103,-0.179,-0.184
RAB8B (UniProt Q92930),-0.067,0.013,-0.041,-0.012,0.146
RABGGTB (UniProt P53611),-0.102,-0.01,0.005,-0.048,-0.017
RAD51C (UniProt O43502),-0.028,0.026,0.078,-0.029,-0.004
SEC62 (UniProt Q99442),0.059,-0.017,0.015,0.043,-0.023
RAB5IF isoform 5 (UniProt Q9BUV8),0.01,-0.096,0.019,-0.085,0.364
RASA3 (UniProt Q14644),-0.066,0.149,0.078,0.078,0.047
RPN2 (UniProt P04844),-0.001,-0.01,0.01,-0.008,-0.009
RFWD3 (UniProt Q6PCD5),-0.058,0.132,0,-0.072,0.049
RPL27 (UniProt P61353),0.034,0.031,0.003,0.008,0.101
RPS26P11 (UniProt Q5JNZ5),-0.001,0.031,0.05,-0.033,-0.31 (active)
RDH14 (UniProt Q9HBH5),0.123,-0.016,-0.076,0.102,-0.058
RCOR3 isoform 3 (UniProt Q9P2K3),-0.026,0.009,0.046,0.011,0.394 (active)
RAI14 isoform 2 (UniProt Q9P0K7),0.002,-0.052,-0.02,-0.041,-0.033
SEC24D isoform 2 (UniProt O94855),-0.003,0.006,-0.016,0.033,0.009
SAR1A (UniProt Q9NR31),0.066,0.038,0.005,-0.116,-0.009
RAE1 (UniProt P78406),-0.022,-0.081,-0.005,0.07,-0.022
SCO2 (UniProt O43819),0.026,0.002,0.037,0.011,-0.074
SAMHD1 (UniProt Q9Y3Z3),0.005,0.002,-0.018,0.051,-0.002
RBBP7 isoform 2 (UniProt Q16576),-0.012,-0.009,-0.03,-0.01,-0.033
RASA2 (UniProt Q15283),-0.07,0.045,0.058,0.025,0.037
RNF181 (UniProt Q9P0P0),0.03,-0.145,-0.031,0.022,0.066
SAR1B (UniProt Q9Y6B6),-0.006,-0.007,-0.01,-0.068,0.052
SEH1L isoform 1 (UniProt Q96EE3),0.016,0.031,-0.045,-0.041,-0.028
RCAN1 (UniProt P53805),0.141,-0.074,-0.063,-0.026,0.026
RAB3IL1 (UniProt Q8TBN0),0.047,0.008,0.02,0.007,0.039
SCO1 (UniProt O75880),-0.021,0.017,0,0.136,-0.027
